The values below come from PubChem BioAssay AID2284171 (EPA ToxCast).

Records with an inconclusive call do not appear. Calls of active or inactive are those of the source. How the source made its calls: active means hit-call score of the fitted dose curve at least 0.9, where 1 is the maximum; inconclusive means response in the unintended direction; inactive means score below 0.9.

The experiment can be described thus: ERF_FR_GPCR_rPY2: Eurofins (ERF) G Protein-Coupled Receptor (GPCR) Radioligand Binding LeadHunter Assay for rat P2Y Receptor (Non-Selective) Agonism. Here is the method: ERF_FR_GPCR_rPY2 is a biochemical, single-readout assay that uses extracted gene-proteins in a cell-free assay. Measurements were taken 1 hour after chemical dosing in a 96-well plate. See Non-Selective Rat P2Y GPCR Binding (Agonist Radioligand) Assay, Cerep.ERF_FR_GPCR_rPY2 is an assay component calculated from the ERF_FR_GPCR_rPY2 assay. It is designed to measure radioligand binding using a type of binding reporter as detected by scintillation counting with radiometry technology.Data from the assay component ERF_FR_GPCR_rPY2 was analyzed at the assay endpoint, ERF_FR_GPCR_rPY2, in the positive analysis fitting direction relative to DMSO as the negative control and baseline of activity. Using a type of binding reporter, gain-of-signal activity can be used to understand changes in binding as they relate to gene P2RY1. To generalize the intended target to other relatable targets, this assay endpoint is annotated to the gpcr intended target family, where the subfamily is P2Y.
Rat cells are incubated for 60 minutes at room temprature with [35S]dATPalpha S (10 nM) ligand and Datpalphas as control inhibitor. Test Sample Requirements: Minimum for 1) Screen: 60 ul of 10 mM stock -OR- 1 mg (pre-weighed) for 10 uM final testing. 2) Dose Response: 90 ul of 10 mM stock -OR- 1 mg (pre-weighed) for a top concentration at 10 uM.
As usually defined, the AC50 is the concentration at which the activity in the assay is half-maximal. `O=C(/C=C/c1ccc(O)cc1)CC(=O)/C=C/c1ccc(O)cc1`: the half-maximal activity concentration (AC50) was 937 nM (active).
